# Laboratory results published in the supplement of paper PMC3334620.
# Whole data set: some 33,000 sequences, median “E-score (-0.5 to 0.5)” near -0.036, cut for the highest 2% near 0.37. The full list was thinned out, with the highest values kept by preference.
# Target: T1, Yer064c (UniProt P40041)
# T1 sequence: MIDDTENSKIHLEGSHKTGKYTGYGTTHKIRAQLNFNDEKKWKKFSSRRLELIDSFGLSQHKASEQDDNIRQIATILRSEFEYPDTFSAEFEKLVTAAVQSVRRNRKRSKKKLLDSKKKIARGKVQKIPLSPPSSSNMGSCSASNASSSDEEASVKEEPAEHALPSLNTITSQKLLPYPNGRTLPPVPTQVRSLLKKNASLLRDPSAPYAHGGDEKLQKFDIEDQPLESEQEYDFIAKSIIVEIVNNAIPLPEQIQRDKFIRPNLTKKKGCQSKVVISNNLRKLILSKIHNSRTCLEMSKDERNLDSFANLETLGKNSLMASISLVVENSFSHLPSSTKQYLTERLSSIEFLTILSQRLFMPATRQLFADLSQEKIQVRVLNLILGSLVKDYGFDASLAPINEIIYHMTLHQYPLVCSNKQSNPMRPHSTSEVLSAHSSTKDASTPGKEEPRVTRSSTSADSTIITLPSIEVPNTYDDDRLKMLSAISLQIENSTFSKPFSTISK
# Assay: PBM E-score (8-mer binding enrichment) (E-score (-0.5 to 0.5)); higher = stronger / more preferred TF binding
# Settings: protein concentration: 200 nM; construct: GST-full length
# Experimental: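 Universal 'all 10-mer' protein binding microarrays (Agilent AMADID 015681) probed with GST-tagged S. cerevisiae TFs (full-length or DBD) made by in vitro transcription/translation (PURExpress), about 100-200 nM. Bound TF was detected with fluorescent anti-GST. Each ungapped 8-mer (which stands for itself and its reverse complement) is scored by the PBM enrichment score (E-score), a modified Wilcoxon-Mann-Whitney statistic from -0.5 to +0.5, computed with the Universal PBM Analysis Suite. Scale: above 0.35 generally sequence-specific binding.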
row,Sequence,PBM E-score
1,TGACTCAA,0.492
2,GACTCATC,0.478
3,AGTCGTAG,0.406
4,CTCACGCC,0.172
5,AACTCACC,0.275
6,TAGTCGGA,0.288
7,ATTAGTTG,0.118
8,GACTATAA,0.389
9,AACGAGTA,0.171
10,CCTCATAC,-0.153
11,CTTCGCGA,0.105
12,GGGTAAAC,0.0204
13,AAGATGAC,0.312
14,ACATAGTA,0.0874
15,GACGTTCA,-0.12
16,GTGATTAA,0.452
17,TACTTCTA,0.0324
18,AGTCAAAC,0.35
19,CATGAGCC,0.247
20,GAAAGTTA,0.137
21,CGTCATAC,0.192
22,AGTGATAC,0.0829
23,ACTGACCC,0.0295
24,TCGAATCA,0.369
25,CCGACTGA,0.192

row,Sequence,PBM E-score
1,AGCTACGG,-0.0957
2,CAGACGAC,0.137
3,AGTCGTGA,0.375
4,GTAGAGCA,-0.0431
5,AGACTATC,0.35
6,CATAGTCA,0.466
7,AGCACTCA,0.119
8,ACCTGGTG,-0.0925
9,TCAAAAAA,0.16
10,CTAGTCGA,0.214
11,GCGTCAGC,-0.304
12,TATGAATA,0.0885
13,CTGGATTC,0.00174
14,AGGATGTC,0.00214
15,GACTCAGC,0.457
16,AGGGTACT,-0.144
17,CGAGAATA,-0.0825
18,GTCAATCA,0.389
19,AGCGAGTG,0.0737
20,ACTTCGAA,0.166
21,GGACGTCA,-0.0394
22,CCTGAGTA,0.234
23,CGATCGTA,0.05
24,CAGTCGGC,0.122
25,GCGAATCA,0.414

row,Sequence,PBM E-score
1,AAATCAGA,0.158
2,AACGAGAC,0.0315
3,GAAGTGCC,-0.336
4,GTGGTTAA,0.222
5,CAGTCCCC,-0.225
6,CGAAGGAC,0.079
7,AAAAGAAC,-0.144
8,GTCACTCA,0.334
9,ACAACTCT,0.175
10,GCTTCGAC,-0.126
11,AACCTATA,0.0106
12,CCTCTGTA,-0.108
13,AGTCAAGG,0.392
14,AGCTGACG,-0.134
15,CCCGGCAA,-0.166
16,CGTCATAA,-0.00764
17,TCCCCCGA,-0.176
18,ACGGCGGA,-0.0257
19,ATTTAGGG,-0.0441
20,CCGTAATA,0.0217
21,ACAGTCAG,0.378
22,CGGGAGAC,0.106
23,ACCAACGA,-0.0117
24,AGAGTACA,0.171
25,AGACTAGC,0.251

row,Sequence,PBM E-score
1,AGGTACCG,-0.156
2,ACAGTCAA,0.319
3,AGAGAACT,-0.0782
4,ACTGCGAC,0.228
5,AATCATCG,0.439
6,CCGGAGTC,0.373
7,CCGTTCGA,0.0719
8,TACTCGCA,0.211
9,AGCTGACC,-0.078
10,CACAACTG,-0.113
11,ACGATTCG,0.0252
12,AAAACGGT,-0.155
13,CTTCATAC,-0.00264
14,CACTACGC,-0.197
15,ATTTAATA,0.117
16,TCGACTAA,0.373
17,AGGGAGTA,0.0389
18,ATGTCATA,0.013
19,AGTCTCAC,0.337
20,GGTCGTAC,-0.205
21,GCATCATA,0.0926
22,CAGACTCG,0.218
23,GTAGTCCA,0.262
24,ATTAATCC,0.256
25,AATCACAA,0.362

row,Sequence,PBM E-score
1,CCGCGATA,-0.0471
2,AAGTCATT,0.454
3,AGCGGATG,-0.0548
4,GAGAGTAA,0.0863
5,AGACTGAA,0.241
6,GCACTCAC,0.0283
7,ATCGATAG,0.0388
8,GACTCACA,0.472
9,ACTCACAC,0.364
10,GCGTCAGA,-0.116
11,GAACTAGA,0.0303
12,CCACTCCA,-0.0978
13,CGGGTGCC,-0.315
14,AGTTGCCC,0.00742
15,AGAGTCCG,0.212
16,AACTGACC,-0.163
17,AAGCGACA,-0.208
18,GGATCGTA,-0.118
19,ATGACTCG,0.491
20,ACTGATTC,0.319
21,CGGGGCAG,-0.052
22,AATCACGT,0.382
23,ATGATTAC,0.472
24,ATTCAAAT,0.214
25,CTCGGAAC,-0.012

row,Sequence,PBM E-score
1,ATGGGCTG,-0.0763
2,CCGTAGTA,-0.15
3,TCGAGTCA,0.471
4,AATCTTAT,0.207
5,AGACACCG,0.11
6,GACGGCCC,-0.375
7,AAAGTCAC,0.411
8,TACTAGTA,0.216
9,AGTGATAT,-0.134
10,ATCAGTCG,0.296
11,GACGAAGA,0.0944
12,GGCATACA,-0.226
13,AGTCAGCA,0.455
14,AGAGCTCG,-0.222
15,AAACGGTA,0.0163
16,AGACTCAT,0.467
17,ATCACCCA,0.135
18,CTGACCAG,-0.0138
19,TATTTGCA,0.0422
20,AGATTCAA,0.314
21,GATCATCA,0.142
22,GGTAATGA,0.189
23,AGTCAACA,0.441
24,ATAGGACG,-0.178
25,CGATCATA,0.0235

row,Sequence,PBM E-score
1,CGGAATCA,0.392
2,CTTGCCAC,0.0476
3,ATCGACTC,0.304
4,CGTACGTC,-0.241
5,AAAGTCAG,0.323
6,GATTAATC,0.391
7,TAATCATA,0.457
8,ATTTCTTC,-0.058
9,CCATTGAC,0.0546
10,AGCCATAG,0.199
11,GGGAAACC,-0.0566
12,GCGTAGCC,0.074
13,ATACTAAT,0.174
14,CGTCACCC,-0.258
15,AACTATAA,0.0773
16,GGTGAAAA,-0.106
17,ATGCCAGA,-0.0495
18,CATGAGAC,0.322
19,GAGACCAA,-0.0383
20,TAATATTA,0.207
21,CCAGACTC,0.206
22,ATTCACCC,0.0614
23,AGTCATAG,0.482
24,CTTACCGA,-0.0159
25,CCTTCGGC,-0.197

row,Sequence,PBM E-score
1,CGCGGTAG,-0.0407
2,CTGTGGAA,0.0224
3,GACTACAC,0.399
4,GTTATGGA,-0.119
5,ATCAGTCC,0.0464
6,TCCAACCA,-0.132
7,CGGTTACC,0.0378
8,CGTCGTGC,-0.106
9,CTTACGTA,0.131
10,CAGTCAAC,0.36
11,CGTGAGCC,0.0694
12,AGACGAAT,0.00164
13,AATGACTG,0.441
14,ACATGAAT,0.175
15,GTCGTACA,0.19
16,GTGACGGA,-0.0635
17,AGTCAGAT,0.427
18,GGGAATGA,0.0959
19,ACTGTGAA,0.0208
20,TCTACTCA,0.202
21,ACCAACTG,-0.097
22,CGTAGTCC,0.262
23,ATTTAGTA,0.253
24,ACGACTAT,0.401
25,ACATGAGT,0.375

row,Sequence,PBM E-score
1,ATAATCAC,0.385
2,ACTCACCA,0.388
3,GACCCTGC,-0.262
4,AACGACTA,0.393
5,AGGCACAT,-0.117
6,AGCGAATA,0.0298
7,ATGTCTCG,0.17
8,GGGAGCTA,-0.13
9,CACCTACG,0.0159
10,AATCAGAT,0.329
11,GCTGACGA,0.129
12,TCCCAAGA,0.0948
13,AGTCACAG,0.467
14,GTACTTAA,0.123
15,CCAGAGTA,-0.0992
16,AATCAGTA,0.234
17,ATGAGGGG,-0.125
18,GTTTATTA,0.148
19,GATTAACA,0.367
20,CGTGATTC,0.418
21,CGTAGTAA,-0.0636
22,AAGTCCTA,0.186
23,GTCACAGA,0.237
